Several values for one entry are separate records, joined by “and”; a condition that tells them apart may be missing. Equal values may be shown once.
molecular target: Cytochrome P450 3A4 (Homo sapiens) (UniProt P08684); test: qHTS Assay for Activators of Cytochrome P450 3A4 (AID 885); conditions: recombinant CYP3A4, Luciferin-PPXE luminescence, 60 min; series mostly up to 57.1 µM; activity change, positive = activation: at the top concentration; note: nearly all actives have a fitted effect of over 65% in size
Sequence (P08684 whole entry, looked up): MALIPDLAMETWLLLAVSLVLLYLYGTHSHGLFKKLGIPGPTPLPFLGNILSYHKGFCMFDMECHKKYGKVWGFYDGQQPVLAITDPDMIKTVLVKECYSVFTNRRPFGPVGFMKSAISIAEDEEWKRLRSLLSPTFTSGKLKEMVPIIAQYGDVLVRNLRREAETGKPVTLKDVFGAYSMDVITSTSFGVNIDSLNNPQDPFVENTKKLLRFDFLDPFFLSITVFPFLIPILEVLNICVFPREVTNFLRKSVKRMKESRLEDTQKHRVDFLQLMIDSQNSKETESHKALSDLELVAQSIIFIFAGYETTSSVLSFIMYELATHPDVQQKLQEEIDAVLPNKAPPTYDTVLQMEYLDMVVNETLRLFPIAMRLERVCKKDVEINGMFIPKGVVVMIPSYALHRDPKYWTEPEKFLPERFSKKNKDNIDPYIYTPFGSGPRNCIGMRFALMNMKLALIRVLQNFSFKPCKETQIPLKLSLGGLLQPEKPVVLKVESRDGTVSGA
Procedure, shortened: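 Steps: enzyme/substrate mix dispensed; compound added, 10 min RT; NADPH regeneration solution added, 60 min RT; luciferin detection buffer stops reaction; 20 min later luminescence measured.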

Activity change, positive = activation, inactive:
CO[C@H]1COC(=O)C/C=C\[C@H](C)[C@@H](OC)COC(=O)[C@@H](C)COC(=O)C/C=C\[C@@H]1C -56.2% [at 11.4 µM], CCCCCCC#CC1C=CC(OC(C)=O)C(COC(C)=O)O1 (configuration not stated) -57.5% [at 11.4 µM], COCOc1cc(OC)ccc1C(=O)/C=C\c1ccc2c(c1)OCO2 -101% [at 11.4 µM], O=Cc1ccc(OC2C=CC(C#Cc3ccccc3)OC2CO)cc1 (configuration not stated) -42% [at 11.4 µM], COC(=O)NC(c1ccccc1)C(C(=O)OC)C(=O)OC (configuration not stated) -40.4% [at 11.4 µM], CCC/C=C/C1C(=O)C2OC2C2(OCC(CC)(CC)CO2)C1CO (configuration not stated) -53.3% [at 11.4 µM], CCCC/C=C/C(NC(=O)c1ccc(C(F)(F)F)cc1)c1ccccc1 (configuration not stated) -56.5%, CCCCCCC1=Cc2cc(OC)c(OC)cc2C(C2(C(=O)OCC)CCCC2=O)O1 (configuration not stated) -36.1% [at 11.4 µM], C/C=C/C1Oc2ccc(OC)cc2N2C(=O)C(C)C(OCOC)C12 (configuration not stated) -50.7% [at 11.4 µM], CC(C)=NOCc1cccc(-c2cc(-c3ccccc3)no2)c1 -40.1% [at 11.4 µM], CCOC(=O)OCC1OC(c2ccccc2)C=CC1Oc1cccc(N(C)C)c1 (configuration not stated) -50.1% [at 11.4 µM], COC(=O)C1=C(C)N(Cc2ccccc2)C2=C(C(C)=O)C[C@@](O)(C(=O)OC)C(=O)N2C1c1ccccc1 (some centres not stated) -45.3% [at 11.4 µM] and -48.2% [at 11.4 µM]

Reference: PubChem BioAssay (NCATS)
